Experimental data published in PubChem BioAssay AID624296 (National Center for Advancing Translational Sciences (NCATS), 2012).
In all, about 350,000 compounds went through this assay and about 9,900 (2.8%) were called active. Roughly 15% stayed inconclusive and do not appear here. The entries come from a sample that favours actives as a whole. Unmarked numbers belong to inactive results. Calls follow the shape of the dose curve; as a rule, active = well fitted activation curve with a large enough effect; inconclusive = small, poorly fitted or top-dose-only effect; inactive = no such curve, though single readings can be large or run the other way.

assay: A quantitative high throughput screen for small molecules that induce DNA re-replication in MCF 10a normal breast cells.; also: nearly all actives have a fitted effect of over 50% in size; as to activity, positive = re-replication: % of control where 0% means no effect; conditions: MCF 10A DNA re-replication, Hoechst nuclear intensity, 48 h; series mostly up to 46.1 µM; activity, positive = re-replication: at the top concentration
From the text: H Molecular Libraries Probe Production Network [MLPCN]
NIH Chemical Genomics Center [NCGC]
Assay Provider: Melvin DePamphilis, NICHD, NIH
Eukaryotic cells normally restrict genome duplication to once per cell division. When this process is aberrant, DNA re-replication occurs when cells reinitiate DNA replication before the first round of replication is complete. DNA re-replication induces the DNA damage response, arrests cell proliferation, and triggers apoptosis. The cell cycle components cyclin A, Cdt-1, Cdc6 and geminin are critical regulators of this process and their misregulation results in DNA re-replication in normal and cancer cells. To identify compounds that induce re-replication in normal cells, an image-based assay was used to measure DNA content of nuclei, as detected by the fluorescent DNA binding dye, Hoechst. Cell nuclei were imaged by a fluorescence scanning plate imager and compounds that induce DNA re-replication were identified by the increase of nuclei with elevated fluorescence intensity
For screening, 250 cells in 5 uL/well were dispensed into black clear 1536-well plates (Aurora) using a solenoid-based dispenser. Following transfer of 23 nL compound or DMSO vehicle by a pin tool, the plates were incubated 48 hr at 37 C and 5% CO2. After addition of 1 uL/well Hoescht stain, the plates were incubated 40 min at 37 C, 5% CO2 and total intensity of fluorescent objects (nuclei) were enumerated by an Acumen Explorer Ex3 (TTP LabTech) fluorescence scanning plate imager (405 nm excitation, 500-530 nm emission).
Keywords: NIH Roadmap, MLPCN, MLI, MLSMR, qHTS, NCGC, DNA replication, cancer
Potency is read from the fitted curve at half-maximal effect.

Structure (SMILES)	activity, positive = re-replication [%]	Potency
CCc1nnc(NC(=O)c2sc3nc(C)cc(COC)c3c2N)s1	12.4	–
Cc1nc(N)nc(Cl)c1CCC1OCCO1	-13.3	–
COc1ccc(C2=NN(c3ccccc3)C(c3cccs3)C2)cc1 (centres undefined)	–	3.26 µM (active)
COc1ccc(C(=O)COC(=O)CN2C(=O)C3CC=CCC3C2=O)c(OC)c1 (centres undefined)	6.24	–
O=C(c1cc2cc(Br)cc(Br)c2oc1=O)N1CCOCC1	-3.32	–
CC(C)OC(=O)CN1C(=O)C(=O)c2ccccc21	–	23.1 µM (active)
N#Cc1c(/N=C/N2CCCC2)oc(-c2ccccc2)c1-c1ccccc1	–	9.2 µM (active)
Cc1ccccc1OCC(O)CN1CCN(c2ccccn2)CC1 (centres undefined)	0.536	–
COc1ccc(-c2cc(C(=O)NCCCN3CCCC3=O)c3ccccc3n2)cc1OC	18	–
O=c1c(Cl)c(NC2CC2)cnn1-c1ccccc1	0.555	–
O=[N+]([O-])c1ccc(C=NN=Cc2ccc([N+](=O)[O-])cc2)cc1	-0.0464	–
COC1=NC2=NCCN2C(OC)=N1	0.601	–
O=C(Nc1ccncc1)c1ccc(Cl)c([N+](=O)[O-])c1	15.4	–
CC(OC(=O)c1c(F)cccc1F)C(=O)NCCC1=CCCCC1 (centres undefined)	8.71	–
COc1ccc(S(=O)(=O)N(C)C[C@H]2Oc3c(NC(=O)Nc4ccc5c(c4)OCO5)cccc3C(=O)N([C@H](C)CO)C[C@@H]2C)cc1	21.1	–
O=C(O)CSCC(=O)Nc1cccc(C(F)(F)F)c1	0.525	–
Cc1cccc(N(CC(=O)Nc2ccc(-c3nc4ccc(C)cc4s3)cc2)S(C)(=O)=O)c1	–	14.6 µM (active)
CN1CCN(C(=O)C2=C[C@H](c3ccc4c(c3)OCO4)C[C@H](OCc3ccc(CO)cc3)O2)CC1	–	8.2 µM (active)
CCC1([N+](=O)[O-])COC(c2ccc(C)cc2)OC1 (centres undefined)	-3.51	–
CC(NC(=O)c1ccccc1)C(=O)Nc1ccccc1 (centres undefined)	-2.99	–
Cc1cccc(NC(=O)c2cccc(C(F)(F)F)c2)c1	0.159	–
CCOc1ccccc1NC(=O)CCc1ccc(C)o1	-0.239	–
COc1cccc(CC(=NO)c2cccc(OC)c2)c1	2.69	–
Cc1ccc(CNC(=O)COC(=O)C2CCC2)cc1	-2.9	–
COc1cccc(CNC(=O)CN2C(=O)NC(Cc3ccccc3)(c3ccccc3)C2=O)c1 (centres undefined)	-0.149	–
O=C(N[C@@H](Cc1c[nH]c2ccccc12)C(=O)O)OCC1c2ccccc2-c2ccccc21	10.8	–
CCN(/N=C/c1ccc(N(C)C)cc1)c1nc2ccccc2[nH]1	–	5.8 µM (active)
Nc1ncnc2c1ncn2[C@@H]1O[C@H](CNS(=O)(=O)c2ccc(-c3ccno3)s2)[C@@H](O)[C@H]1O	-2.41	–
COc1ccc(C2(C#N)CCC(C(=O)O)CC2)cc1OC1CCCC1 (centres undefined)	22.2	–
